Test results as given in PubChem BioAssay AID1159580 (chemical genetic matrix, 2015).
Out of some 5,500 compounds screened, about 2,000 (36%) were called active. Inconclusive results (about 18%) are left out. The list shows a part of the results. Unmarked numbers belong to inactive results. Cut-off read from the data, not from the text of the source: active = normalized growth mostly below about 0.91 (no sharp cut-off); inconclusive = no clear call, values can overlap the other calls; inactive = mostly above about 0.92.

Assay: chemical genetic growth profiling, strain panel (AID 1159580);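 note: tested at 20 µM; growth read once vehicle control cultures reached saturation at 30 °C; 1 = growth at the plate median or of vehicle wells; lower values mean less growth of the strain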
Conditions: growth OD

C=CCc1cc(OC)c2c(c1OC)OCO2
normalized growth (S. cerevisiae deletion strains, locus YJR075W, strain HOC1, hits give low values): 0.928 | normalized growth (S. cerevisiae deletion strains, locus YKL009W, strain mrt4, hits give low values): 0.953 | normalized growth (S. cerevisiae deletion strains, locus YKL068W, hits give low values): 0.94 (active) | normalized growth (S. cerevisiae deletion strains, locus YKL085W, strain MDH1 (second series), hits give low values): 0.939 | normalized growth (S. cerevisiae deletion strains, locus YKL085W, strain MDH1, hits give low values): 0.939 | normalized growth (S. cerevisiae deletion strains, locus YKL160W, strain elf1, hits give low values): 0.915 | normalized growth (S. cerevisiae deletion strains, locus YKL190W, strain CNB1, hits give low values): 0.964 | normalized growth (S. cerevisiae deletion strains, locus YKR001C, strain vps1, hits give low values): 0.953 | normalized growth (S. cerevisiae deletion strains, locus YKR026C, strain gcn3, hits give low values): 0.909 (active) | normalized growth (S. cerevisiae deletion strains, locus YKR091W, strain srl3, hits give low values): 0.922 (active) | normalized growth (S. cerevisiae deletion strains, locus YLL001W, strain dnm1, hits give low values): 0.96 | normalized growth (S. cerevisiae deletion strains, locus YLL026W, hits give low values): 0.923 (active) | normalized growth (S. cerevisiae deletion strains, locus YLL041C, strain sdh2, hits give low values): 0.947 | normalized growth (S. cerevisiae deletion strains, locus YLR027C, strain aat2, hits give low values): 0.941 | normalized growth (S. cerevisiae deletion strains, locus YLR039C, strain RIC1, hits give low values): 1.03 | normalized growth (S. cerevisiae deletion strains, locus YLR058C, strain SHM2, hits give low values): 0.976 | normalized growth (S. cerevisiae deletion strains, locus YLR102C, strain apc9, hits give low values): 0.923 (active) | normalized growth (S. cerevisiae deletion strains, locus YLR113W, strain HOG1, hits give low values): 0.957 | normalized growth (S. cerevisiae deletion strains, locus YLR221C, strain rsa3, hits give low values): 0.948 | normalized growth (S. cerevisiae deletion strains, locus YLR258W, strain gsy2, hits give low values): 0.941 | normalized growth (S. cerevisiae deletion strains, locus YLR262C, strain YPT6 (second series), hits give low values): 0.903 | normalized growth (S. cerevisiae deletion strains, locus YLR262C, strain YPT6, hits give low values): 1.06 | normalized growth (S. cerevisiae deletion strains, locus YLR268W, strain sec22, hits give low values): 1.01 | normalized growth (S. cerevisiae deletion strains, locus YLR320W, strain mms22, hits give low values): 0.666 (active) | normalized growth (S. cerevisiae deletion strains, locus YLR330W, strain CHS5, hits give low values): 0.967 | normalized growth (S. cerevisiae deletion strains, locus YLR342W, strain FKS1 (second series), hits give low values): 0.953 | normalized growth (S. cerevisiae deletion strains, locus YLR342W, strain FKS1, hits give low values): 0.932 | normalized growth (S. cerevisiae deletion strains, locus YLR357W, strain rsc2, hits give low values): 1.07 | normalized growth (S. cerevisiae deletion strains, locus YLR370C, strain arc18, hits give low values): 0.924 | normalized growth (S. cerevisiae deletion strains, locus YLR371W, strain rom2, hits give low values): 0.943 | normalized growth (S. cerevisiae deletion strains, locus YLR384C, strain iki3, hits give low values): 0.935 | normalized growth (S. cerevisiae deletion strains, locus YLR418C, strain cdc73, hits give low values): 0.938 | normalized growth (S. cerevisiae deletion strains, locus YML016C, strain PPZ1, hits give low values): 0.988 | normalized growth (S. cerevisiae deletion strains, locus YML032C, strain rad52, hits give low values): 0.987 | normalized growth (S. cerevisiae deletion strains, locus YML120C, strain ndi1, hits give low values): 0.969 | normalized growth (S. cerevisiae deletion strains, locus YML124C, strain tub3, hits give low values): 0.931 (active) | normalized growth (S. cerevisiae deletion strains, locus YMR058W, strain fet3, hits give low values): 0.951 | normalized growth (S. cerevisiae deletion strains, locus YMR078C, strain ctf18, hits give low values): 0.943 | normalized growth (S. cerevisiae deletion strains, locus YMR125W, strain sto1, hits give low values): 0.896 | normalized growth (S. cerevisiae deletion strains, locus YMR129W, hits give low values): 0.921 (active) | normalized growth (S. cerevisiae deletion strains, locus YMR205C, strain PFK2, hits give low values): 0.83 (active) | normalized growth (S. cerevisiae deletion strains, locus YMR223W, strain ubp8, hits give low values): 0.935 | normalized growth (S. cerevisiae deletion strains, locus YMR231W, strain pep5, hits give low values): 1 | normalized growth (S. cerevisiae deletion strains, locus YMR263W, strain SAP30, hits give low values): 0.94 | normalized growth (S. cerevisiae deletion strains, locus YMR307W, strain GAS1, hits give low values): 0.987 | normalized growth (S. cerevisiae deletion strains, locus YNL067W, strain RPL9B, hits give low values): 0.921 | normalized growth (S. cerevisiae deletion strains, locus YNL071W, strain lat1, hits give low values): 0.737 (active) | normalized growth (S. cerevisiae deletion strains, locus YNL128W, strain TEP1, hits give low values): 0.971 | normalized growth (S. cerevisiae deletion strains, locus YNL153C, strain GIM3, hits give low values): 0.97 | normalized growth (S. cerevisiae deletion strains, locus YNL183C, strain NPR1, hits give low values): 0.916 | normalized growth (S. cerevisiae deletion strains, locus YNL209W, strain ssb2, hits give low values): 0.962 | normalized growth (S. cerevisiae deletion strains, locus YNL233W, strain BNI4, hits give low values): 0.835 (active) | normalized growth (S. cerevisiae deletion strains, locus YNL248C, strain rpa49, hits give low values): 0.969 | normalized growth (S. cerevisiae deletion strains, locus YNL250W, strain rad50, hits give low values): 0.967 | normalized growth (S. cerevisiae deletion strains, locus YNL271C, strain bni1, hits give low values): 0.929 | normalized growth (S. cerevisiae deletion strains, locus YNL298W, strain CLA4, hits give low values): 0.96 | normalized growth (S. cerevisiae deletion strains, locus YNL307C, strain MCK1, hits give low values): 0.862 (active) | normalized growth (S. cerevisiae deletion strains, locus YNL322C, strain KRE1 (second series), hits give low values): 0.933 | normalized growth (S. cerevisiae deletion strains, locus YNL322C, strain KRE1, hits give low values): 0.961 | normalized growth (S. cerevisiae deletion strains, locus YNR049C, strain mso1, hits give low values): 0.942 | normalized growth (S. cerevisiae deletion strains, locus YNR052C, strain pop2, hits give low values): 0.984 | normalized growth (S. cerevisiae deletion strains, locus YOL006C, strain TOP1, hits give low values): 0.589 | normalized growth (S. cerevisiae deletion strains, locus YOL012C, strain htz1): 1.06 | normalized growth (S. cerevisiae deletion strains, locus YOL147C, strain pex11, hits give low values): 0.943 | normalized growth (S. cerevisiae deletion strains, locus YOR001W, strain rrp6, hits give low values): 0.949 | normalized growth (S. cerevisiae deletion strains, locus YOR061W, strain CKA2, hits give low values): 0.981 | normalized growth (S. cerevisiae deletion strains, locus YOR069W, strain VPS5, hits give low values): 0.99 | normalized growth (S. cerevisiae deletion strains, locus YOR070C, strain gyp1, hits give low values): 0.982 | normalized growth (S. cerevisiae deletion strains, locus YOR080W, strain dia2, hits give low values): 0.991 | normalized growth (S. cerevisiae deletion strains, locus YOR083W, strain WHI5, hits give low values): 0.951 | normalized growth (S. cerevisiae deletion strains, locus YOR106W, strain vam3, hits give low values): 0.956 | normalized growth (S. cerevisiae deletion strains, locus YOR136W, strain idh2, hits give low values): 0.974 | normalized growth (S. cerevisiae deletion strains, locus YOR144C, strain elg1, hits give low values): 0.952 | normalized growth (S. cerevisiae deletion strains, locus YOR184W, strain ser1, hits give low values): 0.872 (active) | normalized growth (S. cerevisiae deletion strains, locus YOR231W, strain MKK1, hits give low values): 0.999 | normalized growth (S. cerevisiae deletion strains, locus YOR265W, strain rbl2, hits give low values): 0.967 | normalized growth (S. cerevisiae deletion strains, locus YOR270C, strain vph1, hits give low values): 0.841 | normalized growth (S. cerevisiae deletion strains, locus YOR290C, strain snf2, hits give low values): 0.926 | normalized growth (S. cerevisiae deletion strains, locus YOR316C, strain cot1, hits give low values): 0.929 | normalized growth (S. cerevisiae deletion strains, locus YPL051W, strain arl3, hits give low values): 0.998 | normalized growth (S. cerevisiae deletion strains, locus YPL055C, strain LGE1, hits give low values): 0.908 | normalized growth (S. cerevisiae deletion strains, locus YPL078C, strain atp4, hits give low values): 0.906 | normalized growth (S. cerevisiae deletion strains, locus YPL106C, strain sse1, hits give low values): 0.987 | normalized growth (S. cerevisiae deletion strains, locus YPL240C, strain hsp82, hits give low values): 0.927 (active) | normalized growth (S. cerevisiae deletion strains, locus YPL241C, strain CIN2, hits give low values): 0.967 | normalized growth (S. cerevisiae deletion strains, locus YPL256C, strain CLN2, hits give low values): 0.977 | normalized growth (S. cerevisiae deletion strains, locus YPR119W, strain clb2, hits give low values): 0.926 (active) | normalized growth (S. cerevisiae deletion strains, locus YPR141C, strain kar3, hits give low values): 0.94 | normalized growth (S. cerevisiae deletion strains, locus YPR163C, strain tif3, hits give low values): 0.968 | normalized growth (S. cerevisiae deletion strains, locus YPR167C, strain met16, hits give low values): 0.939 | normalized growth (S. cerevisiae deletion strains, strain wtn01, hits give low values): 0.933 | normalized growth (S. cerevisiae strains, strain wild type, hits give low values): 0.999
